From PubChem BioAssay
CHRM1 antagonist: human CHRM1 antagonism; P11229; CHO-K1 hM1, Fluo-8 calcium fluorescence, ACh EC80 antagonist; inhibition, % at 3 µM; 360,000 compounds, 1.3% hits;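 active = percent inhibition above its own plate's cutoff, namely the mean of that plate's compound wells plus 3 SD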;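 also: peak over basal fluorescence ratio during 140 s after agonist addition; 0% = ACh EC80 plus DMSO and 100% = DMSO alone without agonist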
Target sequence (P11229 whole entry, looked up): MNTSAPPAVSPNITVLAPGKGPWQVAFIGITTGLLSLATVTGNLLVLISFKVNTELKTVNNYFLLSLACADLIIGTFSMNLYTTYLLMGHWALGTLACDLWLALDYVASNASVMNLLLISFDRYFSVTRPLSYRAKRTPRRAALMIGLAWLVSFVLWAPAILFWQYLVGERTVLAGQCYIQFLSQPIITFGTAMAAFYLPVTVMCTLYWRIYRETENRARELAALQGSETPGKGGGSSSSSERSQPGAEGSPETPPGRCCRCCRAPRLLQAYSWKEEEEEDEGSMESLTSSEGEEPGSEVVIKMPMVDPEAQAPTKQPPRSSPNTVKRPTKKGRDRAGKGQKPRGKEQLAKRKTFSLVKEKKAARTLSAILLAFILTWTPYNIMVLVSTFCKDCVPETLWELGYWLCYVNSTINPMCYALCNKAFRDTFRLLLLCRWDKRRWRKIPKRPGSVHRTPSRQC
M1 PAM: potentiates human M1 receptor response to acetylcholine; P11229; CHO-K1 hM1, Fluo-8 calcium fluorescence, ACh EC20; 0% = ACh EC20, 100% = maximal ACh; activation, % at 3 µM; 360,000 compounds, 0.088% hits; AID 588819; in the data active = activation above about 19%, passing the limit was not always enough
CHO-K1 Ca PAM: counter-screen for M1 PAMs: effect in parental CHO-K1 cells; ATP EC20, Fluo-8 calcium fluorescence; 0% at ATP EC20, 100% at ATP max; activation, % at 3 µM; 360,000 compounds, 0.02% hits; AID 602247;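 active = activation above the run cutoff, the mean activation of all test compounds plus 3 SD, cut at about 40% in these data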;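 also: peak over basal fluorescence ratio in a 140 s read after ATP addition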
M1 ag: activates human CHRM1 receptor; activation, % at 3 µM; P11229; CHO-K1 hM1, Fluo-8 calcium fluorescence, agonist mode; 0% DMSO, 100% acetylcholine EC100; AID 588814; 360,000 compounds, 0.33% hits;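 active = activation above the run's mean compound activation plus 3 SD, cut at about 16% in these data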;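 also: peak over basal fluorescence ratio within a 140 s kinetic read after compound addition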
CHO-K1 Ca antag: counter-screen for M1 antagonists: effect in parental CHO-K1 cells. ATP-induced calcium, Fluo-8 fluorescence. inhibition, % at 3 µM. 360,000 compounds, 0.6% hits. AID 602250;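 active = inhibition above a per-plate cutoff, the plate's mean sample inhibition plus 3 SD, cut at about 24% in these data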;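 also: 0% = DMSO plus EC80 ATP and 100% = DMSO alone without ATP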
CHO-K1 Ca ag: nonselective activator or artifact in parental CHO-K1 cells; 360,000 compounds, 0.48% hits; Fluo-8 calcium fluorescence; scaled to maximal ATP response, vehicle zero; activation, % at 3 µM; in the data active = activation above about 15%;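 also: untransfected CHO-K1 host cells lacking M1 receptor as counterscreen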
Active calls of the source: *. Most compounds without a hit are left out; they make up all but 2.4% or so of the library.

SMILES | CHRM1 antagonist | M1 PAM | CHO-K1 Ca PAM | M1 ag | CHO-K1 Ca antag | CHO-K1 Ca ag
O=C(COC(=O)c1cc(Br)ccc1O)c1ccc(F)cc1 | 3 | -3 | 10 | -4 | -6 | 0
CCN(Cc1ccccc1)S(=O)(=O)c1ccc(C(=O)N(CCCN(C)C)c2nc3cc4c(cc3s2)OCCO4)cc1 | 21* | -16 | -2 | -4 | 11 | 10
O=[N+]([O-])c1ccc(N2CCN(Cc3ccc4c(c3)OCO4)CC2)nc1 | -14 | 1 | 22 | -4 | -13 | 5
C(#Cc1ccccc1)CN1CCCCC1 | 1 | -6 | 18 | -15 | -12 | 3
CC(=O)Nc1sc(C)c(C)c1C(=O)OCC(=O)NCc1ccc(F)cc1 | 4 | 8 | -4 | -4 | -14 | 1
COc1cc(-c2cc(C(=O)Nc3ccccc3N3CCOCC3)c3ccccc3n2)cc(OC)c1OC | 14 | -14 | -12 | -1 | 15 | 3
O=C(CCCCN1CCCCC1)c1ccccc1 | -2 | -3 | 5 | -4 | -2 | 3
CCOC(=O)CN1C(=O)CC(c2ccccc2)C1=O (stereo not drawn) | -18 | 9 | 1 | -1 | -8 | 0
CCc1nc2ccc(C(=O)N3CCN(C)CC3)cn2c1N(C)CCC(C)C | -7 | 5 | 20 | -9 | -6 | 1
CN1CCCN(Cc2ccccc2C(F)(F)F)CC1 | 29* | -25 | 8 | -7 | -6 | 0
CCOC(=O)N1CCN(C(=O)c2cc(Cl)c(Cl)cc2C(=O)O)CC1 | -8 | 5 | 22 | 32* | -18 | 0
COc1ccc2[nH]cc(CCNS(=O)(=O)c3ccc(C)cc3)c2c1 | -6 | 5 | 14 | 14 | 2 | 26*
O=[N+]([O-])/C=C/c1cn(Cc2ccccc2)c2ccccc12 | -1 | 10 | 16 | 1 | -5 | 0
CC(C)[C@H](NS(=O)(=O)c1ccc2c(c1)OCCO2)C(=O)OCC(=O)Nc1ccccc1Cl | -6 | 8 | -6 | -8 | -7 | 3
CCNC(=O)C1CC(=O)N(CCCc2ccccc2)C(=Nc2ccccc2)S1 (stereo not drawn) | -12 | 7 | 10 | -4 | 1 | 19*
CCOc1ccc(/C=C2\CCCc3c2nc2ccccc2c3C(=O)O)cc1OC | 7 | -6 | 7 | 53* | 11 | 45*
CCN(CC)CC#CCC(O)(c1ccccc1)c1ccc(Br)cc1 (stereo not drawn) | 92* | -23 | 16 | -4 | -10 | 4
c1cc2c(cc1Nc1nc(-c3ccc4c(c3)OCO4)cs1)OCCO2 | -3 | 8 | -1 | 0 | 26* | 0
COCCNC(=O)C1(C)CCCN(Cc2cc(-c3ccccc3)on2)C1 (stereo not drawn) | -9 | 0 | 5 | -2 | -1 | 0
COc1ccnc2c1c(=O)n(Cc1cccc(Cl)c1)c(=O)n2C | -6 | 4 | -7 | -2 | -9 | 0
CC(C)(C)c1ccc(OCCNC(=O)Cc2ccc(F)cc2)cc1 | 16 | -9 | -12 | 0 | 27* | 4
CCCS(=O)(=O)NC(=O)C1(C)CCN1C(=O)Cc1ccc(Cl)cc1Cl (stereo not drawn) | -11 | 6 | 7 | -2 | -1 | 0
O=[N+]([O-])/C(Cl)=C(/NCCO)C(Cl)=C(Cl)Cl | -9 | 10 | -5 | -1 | -5 | 0
COc1cc(-c2cc3nc(NCc4ccco4)ccn3n2)cc(OC)c1OC | -4 | -2 | -15 | -3 | 32* | 1
C=CC[C@@H](CC(=O)N[C@H](CO)Cc1ccccc1)C(=O)NC[C@H](OC(=O)[C@@H](CC=C)Cc1ccc(F)cc1)c1ccccc1 | 34* | -19 | 2 | -4 | -4 | 4
SMILES | CHRM1 antagonist | M1 PAM | CHO-K1 Ca PAM | M1 ag | CHO-K1 Ca antag | CHO-K1 Ca ag
COC(=O)[C@H](Cc1c[nH]c2ccccc12)NC(=O)CCCc1c[nH]c2ccccc12 | 0 | 2 | 12 | 2 | 3 | 16*
COc1ccc(OCCCC(=O)OCC(=O)N2CCN(S(=O)(=O)c3ccc(C)cc3C)CC2)cc1 | 9 | 4 | 5 | 11 | 2 | 10
N#C/C(N=Nc1ccccc1O)=N\Nc1ccccc1O | 25 | -12 | 4 | 1 | 10 | 16*
CCOC(=O)N1CCN(C(=O)Cc2c(C(=O)O)n(C)c3ccccc23)CC1 | -5 | 1 | 18 | 28* | -13 | 0
CCN1/C(=C/C(=O)c2ccco2)Sc2ccccc21 | -11 | 9 | 10 | -3 | 1 | 0
O=c1c2ccccc2ncn1-c1cccc(Br)c1 | -13 | 5 | 12 | -2 | -7 | 1
CS(=O)(=O)N1CCCC(C(=O)Nc2cccc(F)c2)C1 (stereo not drawn) | -35 | 32* | 17 | 2 | -10 | 0
CCCC(=O)Nc1cc(-c2nn(C)c(=O)c3ccccc23)ccc1OC | 2 | 10 | -2 | -3 | 24* | -1
O=C(c1cccc(Cl)c1)N1CCN(Cc2ccc3c(c2)OCO3)CC1 | -3 | -2 | 0 | -6 | -3 | 0
N=C1/C(=C/c2coc3ccccc3c2=O)C(=O)N=C2SC(c3ccco3)=NN12 | 52* | -26 | -11 | 85* | 34* | 63*
CC1(C(=O)Nc2ccc3[nH]ncc3c2)CCN1C(=O)Cc1ccc(-c2ccccc2)cc1 (stereo not drawn) | 28* | -14 | -7 | 7 | 11 | 13
CC(CCc1ccc(O)cc1)N1CCC(Oc2ccc(C(=O)N3CCCC3)cc2)CC1 (stereo not drawn) | 11 | -9 | 0 | -6 | -7 | 1
CCOC(=O)C1(C)CCCCCN1C(=O)c1ccc(OC)cc1 (stereo not drawn) | 10 | -4 | -14 | -3 | 25* | 0
COc1ccc(-c2ccc(SCC(=O)Nc3nccs3)nn2)cc1OC | 35* | -12 | -12 | -1 | 2 | 4
CCn1nnnc1NCc1ccc(N2CCCC2)cc1 | 89* | -22 | 14 | -5 | -14 | 0
NC(c1csc(Nc2ccc(C(=O)c3ccccc3)cc2)n1)c1ccccc1Cl (stereo not drawn) | -8 | 5 | 9 | 2 | 1 | 3
COc1ncccc1-c1cc2nc(NCCCN(C)C)n(C)c(=O)c2s1 | 6 | -5 | 16 | -4 | -12 | 0
Cc1c(C(=O)Nc2nccs2)oc2ccc(Br)cc12 | -3 | 15 | -8 | 6 | 1 | 0
O=c1[nH]c2ccc([N+](=O)[O-])cc2nc1/C=C(\O)c1ccccc1 | -13 | 6 | 24 | -2 | -9 | 2
